SARS PLpro yeast – SARS-CoV PLP inhibition in yeast. S. cerevisiae expressing SARS-CoV PLpro, growth rescue. Potency, µM (series often up to 32.9 µM), without a hit: at the top dose activity, positive = growth rescue, usual class: activators. 330,000 tested, 0.19% active; calls by dose curve; further: 0% is about no effect; nearly all actives have a fitted effect of over 55% in size
Pf growth 96h – inhibits malaria parasite growth, 96 h; P. falciparum luciferase reporter growth, 96 h; Potency, µM (doses to about 28.7 µM), for the others: at the top dose activity change, negative = inhibition, actives largely listed as inhibitors; 320,000 tested, 6.9% active; AID 504834; further: on the % scale 0 is the no-effect control and ±100 the full control effect
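Two parasite generations (96 h, 37 C, 5% CO2) of compound exposure in infected erythrocytes (0.05% parasitemia, 2% hematocrit). Luciferase-reporter P. falciparum; decreased luminescence indicates inhibited growth, aimed at apicoplast-acting delayed death.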
AMA1 RON2 block – AMA1-RON2 (P. falciparum) interaction inhibition; AlphaScreen AMA1-biotinylated RON2 peptide binding; Potency, µM (top dose mostly 58.2 µM), for the others: top-dose activity change, negative = inhibition, actives largely listed as inhibitors; 360,000 tested, 0.2% active; AID 720542;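 further: 0% = vehicle wells and -100% = peptide control; nearly all actives have a fitted effect of over 45% in size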
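AMA1 (3D7) with his tag at 25 nM final met compounds first, then biotinylated RON2 peptide at 25 nM; detection used donor plus acceptor beads, 10 µg/mL apiece, read by AlphaScreen after 30 min at room temperature.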
Pf growth 48h – P. falciparum growth inhibition at 48 hours (one generation) | P. falciparum luciferase growth in erythrocytes, 48 h | Potency, µM (highest dose often 28.7 µM), inactives show at the top dose activity change, negative = inhibition, hits mostly inhibitors | 310,000 tested, 5.9% active | AID 504832; further: on the % scale 0 is the no-effect control and ±100 the full control effect
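Parasite viability was followed by luminescence of a genomically integrated firefly luciferase. Cultures held 0.1% parasitemia at 2% hematocrit (final), incubated under 5% CO2 at 37 C.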
* hit, by the source's call; ? = inconclusive; · = no result given; [ ] = remark or other dose. Only some compounds are listed: those with a hit (about 9.4% of all), similar ones and a draw of the others. Unless noted, the call rests on the fitted dose curve; in most records, active means well fitted curve in the direction sought with a large enough effect; inconclusive means small, poorly fitted or top-dose-only effect, or another doubt; inactive means no such curve, though single readings can be large; an effect the other way counts as inactive or inconclusive. Potency means the concentration at half of the fitted maximal effect.

SMILES	SARS PLpro yeast	Pf growth 96h	AMA1 RON2 block	Pf growth 48h
CC(C)CNC(=O)C1CCCN(C(=O)NCc2ccccc2)C1 (centres undefined)	0%	4.7µM*	-3%	4%
CSc1ccccc1NC(=O)CSc1nncs1	1%	4%	-1%	14%
CCC(C)(C)n1nnnc1C(c1ccc(C)cc1)N(Cc1ccco1)Cc1cccs1 (centres undefined)	-17%	·	11%	4.7µM*
CC(C)(C)C1CCC(=NNc2nc3ccccc3[nH]2)CC1 (centres undefined)	3%	?	60%	?
O=C(CN1C2=NCCCN2c2ccccc21)c1ccc(Br)s1	-8%	?	6%	?
Cn1c(N2CCOCC2)c(/C=N/OC(=O)c2ccc(F)cc2)c2ccccc21	1%	1µM*	74%	1.3µM*
COc1ccc(S(=O)(=O)N2CCN(CC(O)COc3ccc(C#N)cc3)CC2)cc1OC (centres undefined)	0%	0%	-9%	-31%
Clc1ccc2c(NCc3ccccc3)ccnc2c1	-19%	?	11%	?
Cc1ccc(-c2csc3nc(-c4ccncc4)[nH]c(=O)c23)cc1	1%	4%	2%	-5%
COc1cccc(CN(Cc2ccco2)C(c2ccc(F)cc2)c2nnnn2C(C)(C)C)c1 (centres undefined)	-13%	?	4%	1.7µM*
Cc1ccc(NCc2ccccc2OCc2ccccc2F)cc1	-18%	?	?	·
COc1ccc(OC)c(/C=N/NC(=O)c2cc[n+](Cc3ccccc3)cc2)c1	0%	53%	8%	8%
COC1CCN(Cc2cn(Cc3ccccc3)nc2-c2cc3ccccc3o2)CC1	1%	10µM*	0%	10µM*
CSc1ccc(NC(=O)CSc2nc3[nH]c(=O)cc(O)c3s2)cc1	15%	299%	24%	-1%
CCOc1ccc(OCC)c(NC(=O)CN2CCN(c3cccc(C)c3)CC2)c1	-11%	-13%	-24%	13µM*
O=C(NCCCN1CCOCC1)c1ccc(/C=C2\Oc3ccccc3N(Cc3ccccc3F)C2=O)cc1	-2%	8.3µM*	-4%	-30%
O=C(Cc1ccccc1F)Nc1cc(S(=O)(=O)N2CCOCC2)ccc1N1CCOCC1	12%	?	-8%	?
C=CCN(c1ccc(C(=O)NCCSc2ccccc2)cc1)S(C)(=O)=O	2%	15µM*	0%	21%
O=C(/C=C\Nc1ccc(S(=O)(=O)Nc2ncccn2)cc1)c1ccccc1	0%	32%	5%	18%
COCCN(C(=O)COC(=O)c1c(-c2ccccc2)noc1C)c1c(N)n(Cc2ccccc2)c(=O)[nH]c1=O	-1%	12µM*	-3%	?
CCN(CC)C(=O)C1CCC(CNS(=O)(=O)c2cccc3cccnc23)CC1 (centres undefined)	8%	15µM*	-8%	-2%
COc1ccc(N2CCN(C(=O)c3ccccc3Br)CC2)c([N+](=O)[O-])c1	0%	12µM*	?	16%[5.75 µM]
Cc1cccc(OCC(=O)N/N=C2/SCC(=O)N2Cc2ccco2)c1	0%	?	29%	-10%
COC1=C(N)C(=O)c2nc(-c3nc(C(=O)O)c(C)c(-c4ccc(OC)c(OC)c4O)c3N)ccc2C1=O	-67%	0.019µM*	67%	0.052µM*
CCc1ccc(C(=O)/C=C/c2ccc([N+](=O)[O-])o2)cc1	-35%	20%	9%	·
Cc1c(Cl)cccc1NC(=S)N=Nc1c(O)n(CN2CCOCC2)c2ccccc12	-113%	414%	27%	3.7µM*
CCOc1ccc(C(=O)NCC(=O)NCC(c2ccco2)N2CCCCC2)cc1OCC (centres undefined)	·	-18%	83%	?
FC(F)Sc1ccc(-n2cc(-c3ccccc3)[n+]3c2CCC3)cc1	-14%	0.66µM*	10%	1.2µM*
COCCn1c(SCC(=O)Nc2cc(C)on2)nc2ccccc21	0%	-25%	21%	0%
C/C(=N/NS(=O)(=O)c1cccc([N+](=O)[O-])c1)c1ccc2c(c1)OCO2	2%	0.83µM*	-16%	21%
